Experimental data taken from PubChem BioAssay (Tox21).
Results filed as inconclusive are left out. Activity calls are given as the source filed them. Unless noted, calls follow the shape of the dose curve; as a rule, active = well fitted curve in the direction sought with a large enough effect in the repeat runs; inconclusive = weak or mixed curves; inactive = no such curve, though single readings can be large; an effect the other way counts as inactive or inconclusive.

What was measured:
[1] = qHTS assay to identify small molecule antagonists of the estrogen related receptor (ERR) signaling pathway - cell viability counter screen (AID 1224818);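 also: series mostly up to about 46 µM; viability measured after 17.5 h of compound exposure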
Summary of the method: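 In the same ERR cell assay, compound-treated wells (17.5 h, 37 C) were multiplexed with a fluorogenic viability reagent, CellTiter-Fluor, read after 30 min to flag cytotoxic substances.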

[2] = qHTS assay to identify small molecule antagonists of the estrogen related receptor (ERR) signaling pathway (AID 1224819; also: nearly all actives have a fitted effect of over 50% in size; also: potency is read from the fitted curve at half-maximal effect)
Summary of the method: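 qHTS in ERR cells, 2,000/well, 1536 format. Cpd (DMSO) added after 6 h settle, 18 h 37 C. One-Glo luminescence, 30 min RT.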

[3] = qHTS assay to identify small molecule agonists of the estrogen related receptor (ERR) signaling pathway (AID 1224820)
Summary of the method: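 Cells: ERR line from NTP, 2,000/well. Pre-incubation 6 h, 37 C/5% CO2. Compound (DMSO) pin transfer, 18 h 37 C. One-Glo, 30 min RT, luminescence.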

[4] = system: estrogen-related receptor alpha (ERRalpha) with PGC-1alpha coactivator, human; assay: qHTS assay to identify small molecule antagonists of the estrogen related receptor signaling pathway with the pleiotropic PPARgamma coactivator (PGC) (AID 1224821; calls by dose curve;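 also: series mostly up to about 46 µM; lower luminescence signal means antagonism of PGC/ERR signalling; nearly all actives have a fitted effect of over 50% in size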)
Summary of the method: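 Luminescent read-out (One-Glo, 30 min at room temperature) following 18 h treatment of PGC/ERR cells at 37 C with compounds delivered in DMSO. Cells had settled 6 h at 37 C/5% CO2 before dosing.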

[5] = qHTS assay to identify small molecule antagonists of the estrogen related receptor signaling pathway with the pleiotropic PPARgamma coactivator (PGC) cell viability counter screen (AID 1224822; also: series mostly up to about 46 µM)
Summary of the method: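 Compounds in DMSO, with positive and negative controls, were applied to PGC/ERR cells (2,000/well) and left 17.5 h at 37 C before CellTiter-Fluor detection.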

[6] = qHTS assay to identify small molecule agonists of the estrogen related receptor signaling pathway with the pleiotropic PPARgamma coactivator (PGC) (AID 1224823)
Summary of the method: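 Steps: plate PGC/ERR cells at 2,000 cells/well; incubate 6 h, 37 C/5% CO2; pin-transfer compounds (DMSO); incubate 18 h, 37 C; add One-Glo; 30 min RT; read luminescence.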

[7] = qHTS assay to identify small molecule antagonists of the estrogen related receptor (ERR) signaling pathway from Tox21 library - cell viability counter screen (AID 1224834); also: nearly all actives have a fitted effect of over 30% in size
Summary of the method: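 CellTiter-Fluor fluorescence measured; ERR cells; 17.5 h compound incubation at 37 C; 30 min reagent step.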

[8] = qHTS assay to identify small molecule antagonists of the estrogen related receptor signaling pathway with the pleiotropic PPARgamma coactivator (PGC) from Tox21 10K library (AID 1224841; call rule not given here; also: series mostly up to about 92 µM; actives are mostly falling curves and most rising ones were filed inactive; nearly all actives have a fitted effect of over 50% in size)
Summary of the method: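 Each well held 2,000 PGC/ERR cells, pre-incubated six hours (37 C, 5% CO2). Test substances in DMSO were added by pin tool and left for 18 h at 37 C before luciferase detection by One-Glo.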

[9] = qHTS assay to identify small molecule agonists of the estrogen related receptor signaling pathway with the pleiotropic PPARgamma coactivator (PGC) from Tox21 10K library (AID 1224842); also: nearly all actives have a fitted effect of over 15% in size
Summary of the method: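 PGC/ERR reporter cell line, 2,000 cells per well, incubated 6 h at 37 C before 23 nL compound in DMSO was added. After 18 h at 37 C, One-Glo luminescence read following 30 min at room temperature.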

[10] = qHTS assay to identify small molecule antagonists of the estrogen related receptor (ERR) signaling pathway from Tox21 library (AID 1224848); also: nearly all actives have a fitted effect of over 50% in size
Summary of the method: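 ERR reporter cell line (from NTP) seeded 2,000 cells/well, rested 6 h at 37 C/5% CO2, then pin-dosed with compounds in DMSO. After 18 h at 37 C, ONE-Glo added; luminescence read after 30 min at room temperature.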

[11] = biological target: Acetylcholinesterase (Homo sapiens) (UniProt P22303); assay: Acetylcholinesterase (AChE) small molecule antagonists: colormetric cell-based qHTS assay (AID 1347395; calls by dose curve; also: nearly all actives have a fitted effect of over 30% in size)
Summary of the method: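 Colorimetric read-out: DTNB detects thiocholine released when cellular AChE in SH-SY5Y cells hydrolyses acetylthiocholine. Cells attached overnight, received compound for 30 min at 37 C, then substrate mix for 90 min at 37 C.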

[12] = biological target: Acetylcholinesterase (Homo sapiens) (UniProt P22303); assay: Acetylcholinesterase (AChE) small molecule antagonists: enzyme-based qHTS assay (AID 1347397; calls by dose curve; also: nearly all actives have a fitted effect of over 55% in size); conditions: Potency: AChE enzyme activity inhibition; outcome: AChE enzyme activity inhibition
Summary of the method: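 Recombinant human AChE (50 mU/mL) preincubated with compound 30 min at room temperature; acetylthiocholine plus DTNB then added, and thiocholine formation read colorimetrically after 10 min at room temperature. DMSO served as vehicle control.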

[13] = biological target: Acetylcholinesterase (Homo sapiens) (UniProt P22303); assay: Acetylcholinesterase (AChE) small molecule antagonists: fluorescence cell-based qHTS assay (AID 1347398; calls by dose curve; also: nearly all actives have a fitted effect of over 50% in size); conditions: Potency: AChE activity; outcome: AChE activity
Summary of the method: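 SH-SY5Y cells (2000/well), attached overnight, incubated with compound 30 min at 37 C. Acetylthiocholine plus Thiolite Green then added for 40 min at room temperature. Thiocholine fluorescence (Ex/Em 490/520 nm) reports cellular AChE activity.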

[14] = biological target: Acetylcholinesterase (Homo sapiens) (UniProt P22303); assay: Acetylcholinesterase (AChE) small molecule antagonists: enzyme-based qHTS assay with human liver microsomes (AID 1347399; calls by dose curve; also: nearly all actives have a fitted effect of over 60% in size); conditions: Potency: qHTS inhibition; outcome: qHTS inhibition
Summary of the method: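 Recombinant human AChE (50 mU/mL in the enzyme mix) and human liver microsomes (0.25 mg/mL final) were preincubated with compound and NADPH (0.25 mg/mL final) for 30 min at 37 C. Acetylthiocholine/DTNB was then added; thiocholine was read colorimetrically after 10 min at room temperature.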

Measured: Potency

Sequence of Acetylcholinesterase (Homo sapiens) (P22303 whole entry, looked up): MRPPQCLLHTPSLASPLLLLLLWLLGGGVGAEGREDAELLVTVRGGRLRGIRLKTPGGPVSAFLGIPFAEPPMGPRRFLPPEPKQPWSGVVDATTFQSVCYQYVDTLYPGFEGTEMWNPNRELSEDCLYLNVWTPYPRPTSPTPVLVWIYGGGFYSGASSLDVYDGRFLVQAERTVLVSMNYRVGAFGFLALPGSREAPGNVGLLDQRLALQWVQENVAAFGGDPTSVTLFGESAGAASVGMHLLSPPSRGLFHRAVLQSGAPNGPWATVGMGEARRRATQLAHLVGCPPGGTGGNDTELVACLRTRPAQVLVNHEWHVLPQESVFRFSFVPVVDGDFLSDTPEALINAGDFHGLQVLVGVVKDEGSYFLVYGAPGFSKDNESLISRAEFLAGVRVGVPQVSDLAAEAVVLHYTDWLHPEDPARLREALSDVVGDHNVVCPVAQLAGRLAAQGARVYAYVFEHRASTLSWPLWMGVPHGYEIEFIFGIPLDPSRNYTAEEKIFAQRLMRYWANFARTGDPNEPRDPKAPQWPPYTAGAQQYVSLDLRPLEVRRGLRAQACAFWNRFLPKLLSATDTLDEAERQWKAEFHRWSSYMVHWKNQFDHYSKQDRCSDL

C=CCN1C[C@@H](C)N([C@H](c2ccc(C(=O)N(CC)CC)cc2)c2cccc(OC)c2)C[C@@H]1C
inactive: [1] | [3] | [4] | [5] | [6]
active: [2] 26.6 µM

C[C@H]1C2Cc3ccc(O)cc3[C@@]1(C)CCN2CC1CC1
inactive: [1] | [2] | [3] | [4] | [5] | [6]

OC1CCCCC1N1CCC(c2ccccc2)CC1 (stereo not given)
inactive: [1] | [2] | [3] | [4] | [5] | [6]

Nc1ccc(CCN2CCN(c3cccc(C(F)(F)F)c3)CC2)cc1
active: [2] 13.9 µM
inactive: [1] | [3] | [4] | [5] | [6]

C[N+]1(C)C2CCC1CC(OC(=O)c1c[nH]c3ccccc13)C2 (stereo not given)
inactive: [1] | [2] | [3] | [4] | [5] | [6]

CC(N)Cc1c[nH]c2ccc(OCc3cccs3)cc12 (stereo not given)
inactive: [1] | [2] | [3] | [4] | [6]

CC(N)C(=O)OC(C)(C)Cc1ccc(Cl)cc1 (stereo not given)
inactive: all assays above

CCCN1CCC[C@@H](c2cccc(O)c2)C1
inactive: [1] | [2] | [3] | [4] | [5] | [6]
